# BoNT-F LC inh – blocks Botulinum neurotoxin F light chain protease; inhibition, % at 10 µM; 360,000 compounds, 0.22% hits; Multiplex microsphere protease cleavage assay, flow cytometry; in the data active = inhibition above about 35%, passing the limit was not always enough; inconclusive = no clear call, values can overlap the other calls; note: plate controls were buffer without enzyme for full effect and enzyme alone for no effect
# BoNT-A LC inh2 – inhibitors of Botulinum neurotoxin A light chain protease. multiplex microsphere protease substrate cleavage, flow cytometry. inhibition, % at 10 µM. 360,000 compounds, 0.17% hits; note: plate controls were buffer without enzyme for full effect and enzyme alone for no effect
# Bead autofluor – flagged as autofluorescent in microsphere protease counterscreen; compound autofluorescence counterscreen, microsphere flow cytometry; active compounds read high; fluorescence intensity (concentration not given with the values); 360,000 compounds, 3.1% hits; AID 624483; in the data active = fluorescence intensity above about 16000; inconclusive = no clear call, values can overlap the other calls
# Anthrax LF inh2 – blocks Bacillus anthracis lethal factor protease | P15917 | multiplex microsphere protease cleavage assay, LF | inhibition, % at 10 µM | 360,000 compounds, 0.12% hits; note: plate controls were buffer without enzyme for full effect and enzyme alone for no effect
# * marks the source's active call; other numbers are inactive results; ? = inconclusive. Sampled rows, rich in hits. Any-hit rate of the full collection: about 3.5%. Cut-off read from the data, not from the text of the source, unless noted: active = inhibition above about 30%; inconclusive = no clear call, values can overlap the other calls; inactive = below that.
SMILES,BoNT-F LC inh,BoNT-A LC inh2,Bead autofluor,Anthrax LF inh2
Cc1csc(NC(=O)CCC(=O)N(CC(=O)NC2CCCCC2)c2ccccc2)n1,-16,-1,3865,-6
O=C(NCC1CCCN1S(=O)(=O)c1cccs1)c1ccc([N+](=O)[O-])cc1 (centres undefined),1,0,?,6
C=CCOC(=O)C1CC=CCC1C(=O)Oc1ccc(F)cc1F (centres undefined),-3,?,24043*,-3
COc1ccc(OC)c(C(=O)COC(=O)c2ccccc2O)c1,2,2,22401*,0
CCCc1nc(S(=O)(=O)Cc2ccc(Cl)cc2Cl)n[nH]1,8,5,17841*,0
CC(=O)OC[C@@H]1CN(Cc2ccccc2)C[C@H](n2cnc3c(N4CCOCC4)ncnc32)O1,0,0,3546,0
CC1CCCCN1C(=O)CSc1nc2ccsc2c(=O)n1Cc1ccccn1 (centres undefined),-2,-1,19850*,1
O=C(CSc1ncn(-c2ccccc2)n1)Nc1nc(-c2ccccc2)cs1,1,?,20833*,-10
Cc1ccccc1C(=O)N/N=C/c1ccncc1,-1,?,19987*,-2
CCNS(=O)(=O)c1ccc(NC(=O)Cn2nc(C(F)(F)F)cc2C)cc1,-6,0,2854,0
CCCCNC(=O)c1ccc(N2CCOCC2)c(NS(=O)(=O)c2ccc(OC)cc2)c1,8,9,20173*,2
CC(C)(C)c1ccc(C(=O)NCCC(=O)Nc2ccc3c(c2)OCCO3)cc1,-2,3,?,-4
CC1O[C@@H](O[C@H](C)CC[C@@H](C)O[C@H]2OC(C)[C@@H](O)C[C@H]2O)C(O)C[C@H]1O (some centres undefined),0,0,4059,-6
COc1ccccc1NC(=O)N1CCCC(C(=O)Nc2cccc(C)c2C)C1 (centres undefined),1,1,8686,3
CC(C)C(O)P(=O)(OCc1ccccc1)c1ccc(N(C)C)cc1 (centres undefined),-3,-2,20468*,-4
C=CCn1c(SCC(=O)c2cccs2)nc2sc(CC)cc2c1=O,5,2,22827*,1
O=C(NCCCn1ccnc1)c1c(F)cccc1F,3,1,5315,-2
CCC(CO)Nc1ccc([N+](=O)[O-])c2cccnc12 (centres undefined),-5,-2,22808*,0
CCCSc1nnc2n(N)c(=O)c3ccccc3n12,-1,0,22548*,2
COc1ccccc1NC(=O)c1oc2ccccc2c1C,-1,0,3803,-7
N=Cc1c(O)n(-c2cccc(Cl)c2)c(=O)[nH]c1=O,-2,-1,23754*,-2
COc1ccccc1C(=O)N1CCC(C(=O)c2ccc(F)cc2)CC1,3,4,19021*,-21
O=C(NCCCN1CCOCC1)c1ccc(CNS(=O)(=O)c2ccc(F)cc2)cc1,0,?,16290*,2
C=C(C)CSc1nnc(-c2ccc(OC)c(OC)c2)n1N,4,3,15658,3
Nc1ccc(N2CCCCC2)c2nonc12,-22,33*,3405,9
SMILES,BoNT-F LC inh,BoNT-A LC inh2,Bead autofluor,Anthrax LF inh2
COc1ccc(C(=O)CSc2nc3ccccc3n2CC(=O)NC(C)(C)C)cc1,-3,1,2924,1
Cc1ccc(O)c(NC(=O)c2cc(C)no2)c1,2,0,3630,-11
CN1CC[n+]2cnc3ccccc3c21,6,?,18857*,-12
Cc1ccc(NP(=O)(Nc2ccc(C)cc2)Oc2ccccc2)cc1,-3,0,3960,-2
O=C(CSc1nnc(CNc2ccc(Cl)cc2)o1)Nc1nc2ccccc2s1,-7,?,25121*,-2
CC(=O)c1cccc(NC(=O)C2CC(c3ccc(F)cc3)=NO2)c1 (centres undefined),21,0,4262,-4
O=C1N(CCCN2C(=O)C3(OCCO3)c3ccccc32)c2ccccc2C12OCCO2,-5,-6,21454*,0
CC(C)(C)c1cc(C(=O)Nc2ccccc2)ccn1,-9,0,3895,-2
Cc1cc(C)cc(Cn2cc(CN3CC(N4CCSCC4)CS3(=O)=O)nn2)c1 (centres undefined),6,0,4137,-2
COc1ccc(C(=O)N2CCC(C(=O)Nc3ccccc3OC)CC2)cc1,-3,?,22688*,-1
Cn1c(=O)c2c3c(sc2n2cnnc12)CCC3,-2,0,3279,-1
O=C(COc1ccccc1)NCC(=O)N1CCCCCC1,1,0,3754,-1
Cc1ccc(C)c(NC(=O)CSc2nnc([C@@H](N)Cc3c[nH]c4ccccc34)o2)c1,-12,-4,24677*,-3
CC1Cc2ccccc2N1C(=O)Cc1cccs1 (centres undefined),-8,-7,17722*,-3
O=c1[nH]c2ccsc2c(=O)n1-c1ccc(F)c(Cl)c1,10,?,17764*,-10
CN(C(=O)COc1ccccc1)c1nc(-c2ccc(F)cc2)cs1,1,0,2665,-1
C=CCOC(=O)C1=C(C)NC(C)=C(C(=O)OCC=C)C1/C=C/c1ccccc1,-6,0,3810,-4
CNc1ccc(Br)cc(C(=O)/C=C/c2cc(OC)ccc2OC)c1=O,15,24,17230*,28
O=C(NCCCN1CCCC1=O)c1cccc(S(=O)(=O)Nc2ccccc2Cl)c1,-3,-1,6044,-4
NC1=NC(=O)C(=Cc2ccccc2)S1,0,0,2815,3
CCC(CC)C(=O)c1c[nH]c(C(=O)NCCCn2ccnc2)c1,-2,?,22434*,0
Cc1nn(C(C)c2n[nH]c(=S)n2-c2cccc(Cl)c2)c(C)c1[N+](=O)[O-] (centres undefined),3,4,18732*,-8
CCOc1cc(C(=O)Nc2cccc(OCC(=O)N3CCOCC3)c2)cc(OCC)c1OCC,-2,1,4119,2
CCCCn1c(SCC(=O)Nc2nnc(C(C)C)s2)nc2c1c(=O)n(C)c(=O)n2C,1,0,20755*,0
O=C(c1ccccc1[N+](=O)[O-])N1CCC(Cc2ccccc2)CC1,-3,-2,22923*,0
SMILES,BoNT-F LC inh,BoNT-A LC inh2,Bead autofluor,Anthrax LF inh2
COC(=O)CSc1nnc(-c2ccncc2)n1N,0,2,19048*,-3
CC(=O)NC1(C(F)(F)F)C(=O)N(Cc2ccccc2)C2=C1C(=O)CC(C)(C)C2 (centres undefined),-2,0,10263,7
CCCCCc1nc(-c2nonc2N)no1,-22,-3,3362,-6
CCOc1ccc2[nH]c3c(NCC(C)C)ncnc3c2c1,?,-6,4836,-6
Cc1ccc(S(=O)(=O)Cc2ccc(C(=O)NCCCN3CCN(C)CC3)o2)cc1,-4,?,23094*,-2
O=C(Nc1ccc(CN2CCOCC2)cc1)c1cccc(F)c1,1,3,18588*,0
CCOC(=O)[C@]12CCC=C1N(Cc1ccc(Cl)cc1Cl)C(=O)[C@H](CC(=O)NCC1CCCCC1)C2,-4,-1,6049,-14
CC(Sc1nc2c(c(=O)[nH]1)CCCC2)C(=O)Nc1ccccc1C#N (centres undefined),-6,2,5305,1
